# Data taken from the supplement of paper PMC3334620.
# Over roughly 33,000 sequences, “E-score (-0.5 to 0.5)” has its median near -0.0034; the highest 2% begin near 0.25. Many of the other results were omitted from the sample, so the highest values are more common in it than they were.
# Target: T1, Yap3 (UniProt P38749)
# T1 sequence: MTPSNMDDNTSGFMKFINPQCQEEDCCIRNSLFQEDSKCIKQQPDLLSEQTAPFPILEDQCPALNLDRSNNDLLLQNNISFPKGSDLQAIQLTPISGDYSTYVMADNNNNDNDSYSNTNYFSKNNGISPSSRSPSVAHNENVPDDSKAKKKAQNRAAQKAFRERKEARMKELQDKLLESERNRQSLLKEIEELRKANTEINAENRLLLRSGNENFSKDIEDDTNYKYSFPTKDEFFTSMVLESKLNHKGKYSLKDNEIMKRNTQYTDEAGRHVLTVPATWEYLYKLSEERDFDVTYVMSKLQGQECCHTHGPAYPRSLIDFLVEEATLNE
# Assay: PBM E-score (8-mer binding enrichment) (E-score (-0.5 to 0.5)); higher = stronger / more preferred TF binding
# Conditions: protein concentration: 100 nM; construct: GST-full length
# Procedure: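 Universal 'all 10-mer' protein binding microarrays (Agilent AMADID 015681) probed with GST-tagged S. cerevisiae TFs (full-length or DBD) made by in vitro transcription/translation (PURExpress), about 100-200 nM. Bound TF was detected with fluorescent anti-GST. Each ungapped 8-mer (which stands for itself and its reverse complement) is scored by the PBM enrichment score (E-score), a modified Wilcoxon-Mann-Whitney statistic from -0.5 to +0.5, computed with the Universal PBM Analysis Suite. Scale: above 0.35 generally sequence-specific binding.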
row,Sequence,PBM E-score
1,ATCTCTCA,0.15
2,ATATATCA,0.118
3,AAAACTAG,0.021
4,ATCCGTTC,0.057
5,CGCGCTTA,0.265
6,CTGATTAA,0.203
7,ACTCGAGC,0.0632
8,AACCTTCG,0.0416
9,GACATAAC,0.22
10,GTTATAGA,0.0873
11,CTGCACTA,0.262
12,GCGATCGC,0.191
13,ATATATAT,0.231
14,ATACATAT,0.286
15,CAAGGGAC,-0.0565
16,ACATTACG,0.286
17,GTCAGCAC,-0.0445
18,ATTTATTA,0.277
19,ATTGGTAA,0.304
20,GTTTACCA,0.107
21,ATCCTATA,0.26
22,CTTATTTC,0.251
23,AGCTCTAT,0.0447
24,ACCTAGGG,-0.0254
25,ATACTTAC,0.0503

row,Sequence,PBM E-score
1,CTCGCGAC,0.068
2,ATAGGGTG,-0.123
3,ATTTCGAC,-0.0412
4,ACCTCTGG,-0.158
5,AAAATTAA,0.138
6,TTACGGAA,0.266
7,AGTAGATA,0.273
8,CCCGCCCC,0.022
9,ATAAATTG,0.312
10,ATTATAAG,0.0886
11,GGCGCTGA,-0.124
12,AACGGTCG,0.105
13,ATCAGCTG,0.195
14,CTAATTGA,0.0727
15,GGCGACAA,-0.181
16,AACTAATA,0.342
17,AGCAGAGA,-0.0117
18,CCACCAGC,-0.0909
19,GTTTTATA,0.139
20,TGCGAAAA,0.0554
21,TATACTGA,0.295
22,ACCAGTTG,0.0294
23,ACCAATTA,0.274
24,CTAAAGTA,-0.0221
25,CTGACTAA,0.392

row,Sequence,PBM E-score
1,AAATGAGT,0.23
2,ATACCCAG,-0.0813
3,TGTAGTAA,0.128
4,TAACGGAA,0.276
5,AGTAGATC,-0.0265
6,GATAGATA,0.0286
7,GATAATAC,0.182
8,CCTTTGGA,-0.218
9,CGGGTAAC,-0.0884
10,GGTCCACC,-0.329
11,AATATCAA,0.244
12,AAGCCTGG,-0.0378
13,CAGCTGCC,-0.0739
14,GAATATTA,0.263
15,CCTAACAG,0.0154
16,ACTGAAAC,0.27
17,AAGGCCCC,-0.285
18,AATTTAGT,0.21
19,AAGTTATT,0.174
20,GATTAAAA,0.192
21,CTCTCTAA,-0.149
22,AATGTGAA,0.255
23,TCTCAGCA,0.0139
24,GCGCGCTA,0.257
25,ATCATTAA,0.207

row,Sequence,PBM E-score
1,AATTACAA,0.151
2,AACAAATA,0.25
3,ACGGCGCA,0.0681
4,CTTACGTC,0.0927
5,ATTGTTCA,0.159
6,AATGAGAG,-0.0586
7,GTTATTGA,0.117
8,ATTTTCCC,0.0787
9,CATAATGA,0.118
10,ATAAGATG,0.176
11,CAGGCAAG,-0.0287
12,ACGATTTA,0.312
13,AATAATCT,0.31
14,GCCTAATA,0.0577
15,GGCGAAAA,0.256
16,ATTTATTG,0.0964
17,GACTAATA,0.326
18,ACATTAGT,0.0888
19,ACATGGCA,-0.0266
20,AGATCACG,0.128
21,GTTACCAA,0.221
22,TGATATAA,0.108
23,TATAACCA,0.269
24,ATAATATA,0.307
25,CAGCCTAA,-0.12

row,Sequence,PBM E-score
1,TAATAGAA,0.257
2,GCACACGC,-0.0783
3,ATCATAAT,0.293
4,AAAATATT,0.318
5,GAACTCTC,-0.0889
6,ATACGTAC,0.0322
7,AAGGCTTA,0.0457
8,AACAACAA,0.259
9,ATCGTATG,0.0469
10,CTGTATGC,-0.0877
11,AATTTACC,0.145
12,TCCATTAA,0.0027
13,ATATAAAT,0.242
14,AGAGCCCA,-0.112
15,GCTATTAA,0.103
16,AGGCAGAA,-0.0515
17,ACTATTCG,0.231
18,AGAATTAT,0.197
19,CAGCGACG,-0.0734
20,AATATATG,0.304
21,AGCAAAGA,0.0203
22,ATACCATC,0.119
23,CGGTCGCC,-0.2
24,ACGTGAAA,0.211
25,GGCATCGA,-0.125

row,Sequence,PBM E-score
1,AGATTAAT,0.194
2,GGGTAATA,0.0455
3,ATGCCGTC,-0.0725
4,AAAAATTT,0.145
5,GGACGTAA,-0.0155
6,ACTTATGC,0.0843
7,CTCCTATA,-0.191
8,ATGGCCGA,0.0282
9,ACATTAAA,0.229
10,GTATAAAA,0.287
11,ATACAAGG,0.145
12,GATAACCA,0.161
13,AGTTGTTA,0.114
14,ACTAACAC,0.125
15,ATCTTTCA,0.207
16,AAGTAACC,0.0184
17,AACTAGCT,-0.0564
18,CTGTAAGA,-0.0157
19,GCAATATA,0.216
20,ATTAAATA,0.268
21,ATTATCAC,0.282
22,CTTTTACC,0.197
23,AAAAAATG,0.209
24,ACGTATTG,0.111
25,AAAATGAA,0.208

row,Sequence,PBM E-score
1,GGAGTAAC,-0.103
2,AAGCCAGC,-0.0187
3,AAAATATA,0.19
4,AGCATTCG,-0.106
5,CTAGTCAA,-0.0259
6,AGAACAAG,0.205
7,ACCATCAC,0.0126
8,ATGCAGAC,-0.0609
9,ACCAAAAC,0.104
10,GATTTGGA,-0.0207
11,ATCTGGAG,-0.165
12,GGCTCTGA,-0.03
13,AGAATGCC,-0.00977
14,ATCACGTA,0.311
15,CTTGGTAC,0.172
16,ATTTAATC,0.212
17,AATACACT,0.259
18,ACTAAGAC,-0.0709
19,AAATTTCA,0.0121
20,GCTCCTTA,0.0472
21,CACTGCTA,0.025
22,CGCTACAC,-0.0665
23,GATGGAGC,-0.108
24,GCTCTCCA,-0.215
25,AAGAATTG,0.171
